In the supplement of paper PMC6992640:

What follows are molecules tested on UCD52 (cells of a triple-negative basal-like breast cancer xenograft) (assay: cell viability of combination (% of vehicle); higher = less cytotoxic). Conditions: 1 µM; 72 h; partner dose: 10 nM.
Protocol: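 PDX cells were treated for 72 h with each drug at 1 µM plus afatinib (10 nM; 1 µM for WHIM30). Luciferase viability is expressed as percent of vehicle.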

Row | Structure (SMILES) | cell viability of combination
1 | CCCCCCCCCCCCCCCC[N+](C)(C)C.[Br-] [Cetrimonium Bromide (CTAB)] + CN(C)C/C=C/C(=O)Nc1cc2c(Nc3ccc(F)c(Cl)c3)ncnc2cc1O[C@H]1CCOC1 [Afatinib] | 66.1
2 | CCCCCCCCCCCCCCCC[n+]1ccccc1.[Cl-] [Cetylpyridinium Chloride] + CN(C)C/C=C/C(=O)Nc1cc2c(Nc3ccc(F)c(Cl)c3)ncnc2cc1O[C@H]1CCOC1 [Afatinib] | 55.3
3 | Cc1cc(C(C#N)c2ccc(Cl)cc2)c(Cl)cc1NC(=O)c1cc(I)cc(I)c1[O-].[Na+] (stereo not given) [Closantel Sodium] + CN(C)C/C=C/C(=O)Nc1cc2c(Nc3ccc(F)c(Cl)c3)ncnc2cc1O[C@H]1CCOC1 [Afatinib] | 72.7
4 | Cc1cc(C(C#N)c2ccc(Cl)cc2)c(Cl)cc1NC(=O)c1cc(I)cc(I)c1O (stereo not given) [Closantel] + CN(C)C/C=C/C(=O)Nc1cc2c(Nc3ccc(F)c(Cl)c3)ncnc2cc1O[C@H]1CCOC1 [Afatinib] | 75.8
5 | CCCCCCCCCCCC[N+](C)(C)CCOc1ccccc1.[Br-] [Domiphen Bromide] + CN(C)C/C=C/C(=O)Nc1cc2c(Nc3ccc(F)c(Cl)c3)ncnc2cc1O[C@H]1CCOC1 [Afatinib] | 65.3
